{"source": "PubChem BioAssay (NCATS)", "note": "Results filed as inconclusive are left out. The source made the active and inactive calls. Calls come from the whole dose curve; as a rule, active = well fitted inhibition curve with a large enough effect; inconclusive = small, poorly fitted or top-dose-only effect; inactive = flat fitted curve, though single readings scatter. % is set by controls: 0 for no effect and ±100 for the full control effect.", "data": [{"molecular_target": "Calcium and integrin-binding protein 1 (Homo sapiens) (UniProt Q99828)", "sequence (Q99828 whole entry, looked up)": "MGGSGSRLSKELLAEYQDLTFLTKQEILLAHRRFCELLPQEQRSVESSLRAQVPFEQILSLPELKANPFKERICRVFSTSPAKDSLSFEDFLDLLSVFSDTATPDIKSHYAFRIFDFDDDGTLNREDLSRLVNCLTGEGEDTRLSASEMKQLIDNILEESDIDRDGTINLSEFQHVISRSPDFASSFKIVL", "assay": "Primary qHTS for Identification of Calcium Integrin Binding Protein 1 (CIB1) Competitor (AID 1508620);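 note: GST tagged CIB1 binding a fluorescein labelled alphaIIb integrin peptide tracer; top concentration of the series differs between compounds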", "conditions": "CIB1-GST / FITC-alphaIIb peptide fluorescence polarization; series mostly up to 57.7 µM; activity change, negative = inhibition: at the top concentration", "how_it_was_run": "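Fluorescence polarization competition: CIB1-GST (1 uM final) preincubated with compound 15 min at room temperature, then FITC-labeled alphaIIb peptide (100 nM final) added for another 15 min. Polarization read at Ex 480/Em 540.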", "values": [{"smiles": "CC(=O)c1c(C)cc(O[C@@H]2O[C@H](CO)[C@@H](O)[C@H](O)[C@H]2O)cc1O", "activity change, negative = inhibition": "-1.91% (inactive)"}, {"smiles": "c1nc(NC2CCCCCC2)c2cc(CNC[C@H]3CCCO3)sc2n1", "activity change, negative = inhibition": "0.108% [at 114 µM] (inactive)"}, {"smiles": "C[C@@H]1O[C@@H](O[C@H]2[C@H](O)[C@@H](C(=O)O)O[C@@H](O[C@H]3CC[C@@]4(C)C(CC[C@]5(C)C4CC=C4C6CC(C)(C)CC[C@]6(C(=O)O)CC[C@]45C)C3(C)C)[C@@H]2O[C@@H]2O[C@H](CO)[C@@H](O)[C@H](O)[C@H]2O)[C@H](O)[C@H](O)[C@H]1O", "note": "(some centres not stated)", "activity change, negative = inhibition": "2.54% [at 30.2 µM] (inactive)"}, {"smiles": "C/C(=C/CO)CC[C@@H]1[C@@]2(C)CCC[C@](C)(C(=O)O)C2CC[C@@]1(C)O", "note": "(some centres not stated)", "activity change, negative = inhibition": "-2.44% (inactive)"}, {"smiles": "CC1CCC2(C(=O)OC3OC(CO)C(O)C(O)C3O)CCC3(C)C(=CCC4C5(C)CC(O)C(O)C(C)(C(=O)O)C5CCC43C)C2C1(C)O", "note": "(configuration not stated)", "activity change, negative = inhibition": "4.06% [at 30.2 µM] (inactive)"}, {"smiles": "CC1(C)CC[C@]2(C(=O)O)CC[C@]3(C)C(=CCC4[C@@]5(C)C[C@H](O)[C@H](O[C@@H]6OC[C@H](O)[C@H](O)[C@H]6O)[C@@](C)(CO)C5CC[C@]43C)[C@@H]2C1", "note": "(some centres not stated)", "activity change, negative = inhibition": "5.54% [at 30.2 µM] (inactive)"}, {"smiles": "CC[C@H](C)/C=C(C)/C=C/C(=O)Cc1cc(O)c(C)c(O)c1C=O", "activity change, negative = inhibition": "-11% (inactive)"}, {"smiles": "O=C1CC(c2ccc([N+](=O)[O-])cc2)=NN1c1ccccc1", "activity change, negative = inhibition": "-6.45% [at 114 µM] (inactive)"}, {"smiles": "N#CCc1ccc(O)cc1O[C@@H]1O[C@H](CO)[C@@H](O)[C@H](O)[C@H]1O", "activity change, negative = inhibition": "-1.69% (inactive)"}, {"smiles": "O=C1NC(Cc2ccc(O)cc2)C(=O)N2CCCC12", "note": "(configuration not stated)", "activity change, negative = inhibition": "-3.54% [at 114 µM] (inactive)"}, {"smiles": "Cc1cc(N2CCCCC2)nc2ccccc12", "activity change, negative = inhibition": "-1.75% [at 114 µM] (inactive)"}, {"smiles": "C[C@@H]1C[C@H](O[C@@H]2O[C@H](CO[C@@H]3OC[C@](O)(CO)[C@H]3O)[C@@H](O)[C@H](O)[C@H]2O)CC(C)(C)[C@H]1/C=C/[C@@H](C)O", "activity change, negative = inhibition": "-0.584% (inactive)"}, {"smiles": "O=C(/C=C/c1ccc(O)cc1)OCC1=CC2OC(=O)C3=CO[C@@H](O[C@@H]4O[C@H](CO)[C@@H](O)[C@H](O)[C@H]4O)[C@H]1[C@@H]32", "note": "(some centres not stated)", "activity change, negative = inhibition": "-0.472% (inactive)"}, {"smiles": "Nc1ccn([C@@H]2C(F)=C(CO)[C@@H](O)[C@H]2O)c(=O)n1", "Potency": "inactive"}, {"smiles": "CC[C@H]1OC(=O)C[C@@H](O)[C@H](C)[C@@H](O[C@@H]2O[C@H](C)[C@@H](O)[C@H](N(C)C)[C@H]2O)[C@@H](CCN2C[C@H](C)C[C@H](C)C2)C[C@@H](C)C(=O)/C=C/C(C)=C/[C@@H]1CO[C@@H]1O[C@H](C)[C@@H](O)[C@@H](OC)[C@H]1OC", "activity change, negative = inhibition": "-5.76% [at 114 µM] (inactive)"}, {"smiles": "C=C1CC2C3(C)C(OC(C)=O)CC(=O)OC(C)(C)C3C(O)C(OC(C)=O)C2(C)C2C(=O)OC(C)C(=O)C12C", "note": "(configuration not stated)", "activity change, negative = inhibition": "2.69% (inactive)"}, {"smiles": "CC1OC(OC2C(CO)OC(OCC3OC(OC(=O)C45CCC(C)(C)CC4C4=CCC6C7(C)CCC(OC8OC(C(=O)O)C(O)C(OC9OC(CO)C(O)C(O)C9O)C8O)C(C)(C)C7CCC6(C)C4(C)CC5)C(O)C(O)C3O)C(O)C2O)C(O)C(O)C1O", "note": "(configuration not stated)", "activity change, negative = inhibition": "0.696% [at 12.4 µM] (inactive)"}, {"smiles": "COc1cc2c(Nc3ccc(Cl)c(Cl)c3F)ncnc2cc1OCC1C[C@@H]2CN(C)C[C@@H]2C1", "note": "(some centres not stated)", "Potency": "inactive"}, {"smiles": "CC(=O)O[C@@H]1[C@H](O[C@@H]2OC[C@](O)(CO)[C@H]2O)[C@@H](O[C@@H]2O[C@@H](C)[C@H](O)[C@@H](O)[C@H]2O)[C@H](OC(=O)[C@]23CCC(C)(C)C[C@H]2C2=CCC4[C@@]5(C)C[C@H](O)[C@H](O[C@@H]6O[C@H](C(=O)O)[C@@H](O)[C@H](O)[C@H]6O)[C@@](C)(C(=O)O)C5CC[C@@]4(C)[C@]2(C)CC3)O[C@@H]1C", "note": "(some centres not stated)", "activity change, negative = inhibition": "-1.72% [at 30.2 µM] (inactive)"}, {"smiles": "COC(=O)C1=CO[C@@H](O[C@@H]2O[C@H](CO)[C@@H](O)[C@H](O)[C@H]2O)[C@@H]2[C@@H](C)[C@@H](O)C[C@H]12", "activity change, negative = inhibition": "-4.6% (inactive)"}, {"smiles": "COc1c(C)c(OCC=C(C)C)cc2c1C(=O)NC2=O", "activity change, negative = inhibition": "0.572% [at 114 µM] (inactive)"}, {"smiles": "Cc1ccc(Sc2cncc3sc(C(N)=O)cc23)cc1", "activity change, negative = inhibition": "0.507% [at 114 µM] (inactive)"}, {"smiles": "CC1=CC2(O)/C=C/C(C)(O)CC(O)/C=C/C(=O)OC23C(=O)NC(CC(C)C)C3C1C", "note": "(configuration not stated)", "activity change, negative = inhibition": "1.02% (inactive)"}, {"smiles": "Clc1ccc2c(c1)C1=NCCN1c1c(-c3noc(C4CC4)n3)ncn1-2", "activity change, negative = inhibition": "-7.06% [at 114 µM] (inactive)"}, {"smiles": "O=c1ccn([C@@H]2O[C@H](CO)[C@@H](O)[C@H]2O)c(=O)[nH]1", "activity change, negative = inhibition": "-2.23% [at 114 µM] (inactive)"}, {"smiles": "C=C1CCC2[C@@](C)(C=O)CCC[C@]2(C)[C@H]1CC/C(C)=C/CO", "note": "(some centres not stated)", "activity change, negative = inhibition": "-6.52% [at 114 µM] (inactive)"}, {"smiles": "CC1[C@@H](O)[C@@H](O)C2[C@]3(C)C(C[C@H]4OC(=O)[C@H](O)[C@]1(O)[C@@]24C)C(C)(O)C[C@H](O)[C@H]3O", "note": "(some centres not stated)", "activity change, negative = inhibition": "-5.08% (inactive)"}, {"smiles": "CC(C)c1nc(N(C)S(C)(=O)=O)nc(-c2ccc(F)cc2)c1/C=C/[C@@H](O)C[C@@H](O)CC(=O)O", "activity change, negative = inhibition": "-5.25% [at 114 µM] (inactive)"}, {"smiles": "COc1ccc(C[C@H](N)C(=O)N[C@H]2[C@@H](O)[C@H](n3cnc4c(N(C)C)ncnc43)O[C@@H]2CO)cc1", "activity change, negative = inhibition": "3.37% [at 114 µM] (inactive)"}, {"smiles": "CC1=C2CC3OC3(C)CCC3OC3(C)CC2OC1=O", "note": "(configuration not stated)", "activity change, negative = inhibition": "-1.66% [at 114 µM] (inactive)"}, {"smiles": "COc1cc([C@H]2OC[C@@H]3[C@@H](c4ccc(O[C@@H]5O[C@H](CO)[C@@H](O)[C@H](O)[C@H]5O)c(OC)c4)OC[C@]23O)ccc1O", "activity change, negative = inhibition": "2.98% (inactive)"}, {"smiles": "COC(=O)C1=C[C@@H](O)[C@@H](O)[C@H](O[C@@H]2O[C@H](COC(=O)/C=C/c3ccccc3)[C@@H](O)[C@H](O)[C@H]2O)C1", "activity change, negative = inhibition": "-16.7% (inactive)"}]}]}
